Inconclusive results are not listed. Calls of active or inactive are those of the source. Rule for the calls: active = hit-call score of the fitted dose curve at least 0.9, where 1 is the maximum; inconclusive = response in the unintended direction; inactive = score below 0.9.
Assay: Tanguay_ZF_120hpf_OTIC_legacy: (Legacy) Oregon State University Tanguay Lab 120 Hour Post-fertilization zebrafish Assay for Otic Vesicle Malformation (AID 2283639)
Outline: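 Tropical 5D wild-type zebrafish embryos were exposed statically in sealed, foil-covered plates at 28C until 120 hpf, with 0.64% (vol/vol) DMSO final. Otic vesicle malformation was scored present/absent by brightfield microscopy, with DMSO as baseline.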
With `ClC(Cl)(Cl)c1ccccc1` the outcome was “inactive”. For `CCNc1nc(Cl)nc(NC(C)(C)C)n1`, the outcome was “inactive”. In the case of `[N-]=[N+]=[N-]`, the outcome was “inactive”. With `CCN(CC)c1ccccc1` the outcome was “inactive”. In the case of `c1nc[nH]n1`, the outcome was “inactive”. In the case of `CCOP(=S)(Oc1ccc([N+](=O)[O-])cc1)c1ccccc1` (stereo unspecified), the outcome was “inactive”. For `Cc1ccc([N+](=O)[O-])cc1C`, the outcome was “inactive”. For `Cc1ccc(N)cc1N`, the outcome was “inactive”. With `CCCCN(CCCC)SN(C)C(=O)Oc1cccc2c1OC(C)(C)C2` the outcome was “inactive”. In the case of `CN(C)C(=O)Cl`, the outcome was “inactive”. For `Nc1ccc(Cl)cc1`, the outcome was “inactive”.

Assay: Tanguay_ZF_120hpf_PE_legacy: (Legacy) Oregon State University Tanguay Lab 120 Hour Post-fertilization zebrafish Assay for Pericardial Edema (AID 2283640)
Outline: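 Tropical 5D wild-type zebrafish embryos were statically exposed until 120 hpf at 28C, with 0.64% DMSO final. Pericardial edema was scored by brightfield as present or absent; endpoints were not scored in dead embryos.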
For `Cc1ccc(O)cc1C`, the outcome was “inactive”. For `CC(Cl)(Cl)C(=O)O`, the outcome was “inactive”. With `Cc1cccc(N)c1` the outcome was “inactive”. In the case of `CC(C)(C)OOC(C)(C)C`, the outcome was “inactive”. For `CCN(CC)c1ccccc1`, the outcome was “inactive”. With `CCOc1ccc(C(C)(C)COCc2cccc(Oc3ccccc3)c2)cc1` the outcome was “inactive”. With `CCOC(=O)c1ccccc1C(=O)OCC` the outcome was “inactive”. With `CCOP(=S)(Oc1ccc([N+](=O)[O-])cc1)c1ccccc1` (stereo unspecified) the outcome was “inactive”. With `Cc1ccc([N+](=O)[O-])cc1C` the outcome was “inactive”. For `Cc1ccc(N)cc1N`, the outcome was “inactive”. With `Nc1cc2c3c(c1)C(c1ccccc1)=N[C@@H](NC(=O)c1cccnc1)C(=O)N3CC2` the outcome was “inactive”. For `CC(C)(C)c1ccc(O)cc1`, the outcome was “inactive”. In the case of `CCCCCCCc1ccc(O)cc1`, the outcome was “inactive”. In the case of `CCCCN(CCCC)N=O`, the outcome was “inactive”. In the case of `CCCN(CCC)c1c([N+](=O)[O-])cc(C(C)C)cc1[N+](=O)[O-]`, the outcome was “inactive”. With `CN(C)C(=O)Cl` the outcome was “inactive”. In the case of `Nc1ccc(Cl)cc1`, the outcome was “inactive”.

Assay: Tanguay_ZF_120hpf_BRAI_legacy: (Legacy) Oregon State University Tanguay Lab 120 Hour Post-fertilization zebrafish Assay for Brain Malformation (AID 2283641)
Outline: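 Tropical 5D wild-type zebrafish embryos exposed statically until 120 hpf at 28C, 0.64% DMSO final, sealed and dark. Brain malformation scored present/absent by brightfield at 120 hpf; dead embryos excluded. Trimethyltin chloride 5uM positive control.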
With `CC(Cl)(Cl)C(=O)O` the outcome was “inactive”. With `Cc1cccc(N)c1` the outcome was “inactive”. With `CCNc1nc(Cl)nc(NC(C)(C)C)n1` the outcome was “inactive”. In the case of `[N-]=[N+]=[N-]`, the outcome was “inactive”. In the case of `CC(C)(C)OOC(C)(C)C`, the outcome was “inactive”. With `CCN(CC)c1ccccc1` the outcome was “inactive”. For `c1nc[nH]n1`, the outcome was “inactive”. With `CCOc1ccc(C(C)(C)COCc2cccc(Oc3ccccc3)c2)cc1` the outcome was “inactive”. For `CCOC(=O)c1ccccc1C(=O)OCC`, the outcome was “inactive”. With `CCOP(=S)(Oc1ccc([N+](=O)[O-])cc1)c1ccccc1` (stereo unspecified) the outcome was “inactive”. In the case of `Cc1ccc([N+](=O)[O-])cc1C`, the outcome was “inactive”. For `Cc1ccc(N)cc1N`, the outcome was “inactive”. For `CCCCCCCc1ccc(O)cc1`, the outcome was “inactive”. With `CCCCN(CCCC)SN(C)C(=O)Oc1cccc2c1OC(C)(C)C2` the outcome was “inactive”. For `CCCCN(CCCC)N=O`, the outcome was “inactive”. In the case of `CCCN(CCC)c1c([N+](=O)[O-])cc(C(C)C)cc1[N+](=O)[O-]`, the outcome was “inactive”. For `CN(C)C(=O)Cl`, the outcome was “inactive”. In the case of `Nc1ccc(Cl)cc1`, the outcome was “inactive”.

Assay: Tanguay_ZF_120hpf_SOMI_legacy: (Legacy) Oregon State University Tanguay Lab 120 Hour Post-fertilization zebrafish Assay for Somite Malformation (AID 2283647)
Outline: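 Dechorionated Tropical 5D wild-type zebrafish embryos, one per well from 6 hpf, statically exposed at 28C to 120 hpf in 0.64% DMSO; somite malformation scored present/absent by brightfield; trimethyltin 5 uM positive control; dead embryos not scored.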
For `ClC(Cl)(Cl)c1ccccc1`, the outcome was “inactive”. In the case of `Cc1ccc(O)cc1C`, the outcome was “inactive”. For `CC(Cl)(Cl)C(=O)O`, the outcome was “inactive”. For `Cc1cccc(N)c1`, the outcome was “inactive”. With `CCNc1nc(Cl)nc(NC(C)(C)C)n1` the outcome was “inactive”. In the case of `[N-]=[N+]=[N-]`, the outcome was “inactive”. With `CC(C)(C)OOC(C)(C)C` the outcome was “inactive”. For `CCN(CC)c1ccccc1`, the outcome was “inactive”. For `c1nc[nH]n1`, the outcome was “inactive”. For `CCOc1ccc(C(C)(C)COCc2cccc(Oc3ccccc3)c2)cc1`, the outcome was “inactive”. With `CCOC(=O)c1ccccc1C(=O)OCC` the outcome was “inactive”. For `CCOP(=S)(Oc1ccc([N+](=O)[O-])cc1)c1ccccc1` (stereo unspecified), the outcome was “inactive”. In the case of `Cc1ccc(N)cc1N`, the outcome was “inactive”. For `Nc1cc2c3c(c1)C(c1ccccc1)=N[C@@H](NC(=O)c1cccnc1)C(=O)N3CC2`, the outcome was “inactive”. With `CC(C)(C)c1ccc(O)cc1` the outcome was “inactive”. In the case of `CCCCCCCc1ccc(O)cc1`, the outcome was “inactive”. In the case of `CCCCN(CCCC)SN(C)C(=O)Oc1cccc2c1OC(C)(C)C2`, the outcome was “inactive”. For `CCCCN(CCCC)N=O`, the outcome was “inactive”. For `CCCN(CCC)c1c([N+](=O)[O-])cc(C(C)C)cc1[N+](=O)[O-]`, the outcome was “inactive”. In the case of `Nc1ccc(Cl)cc1`, the outcome was “inactive”.

Assay: Tanguay_ZF_120hpf_PFIN_legacy: (Legacy) Oregon State University Tanguay Lab 120 Hour Post-fertilization zebrafish Assay for Pectoral Fin Malformation (AID 2283648);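 note: each larva judged yes or no for fin defect by brightfield with dead larvae skipped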
Outline: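 5D WT zebrafish; pronase dechorionation 4 hpf; 1 embryo/well at 6 hpf; static exposure to 120 hpf, 28C, sealed, foil-covered; final DMSO 0.64% v/v; 5 uM trimethyltin chloride positive control; fin defect scored yes/no.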
For `Cc1ccc(O)cc1C`, the outcome was “inactive”. For `CC(Cl)(Cl)C(=O)O`, the outcome was “inactive”. For `CCNc1nc(Cl)nc(NC(C)(C)C)n1`, the outcome was “inactive”. For `[N-]=[N+]=[N-]`, the outcome was “inactive”. With `CC(C)(C)OOC(C)(C)C` the outcome was “inactive”. With `CCOc1ccc(C(C)(C)COCc2cccc(Oc3ccccc3)c2)cc1` the outcome was “inactive”. With `CCOC(=O)c1ccccc1C(=O)OCC` the outcome was “inactive”. For `CCOP(=S)(Oc1ccc([N+](=O)[O-])cc1)c1ccccc1` (stereo unspecified), the outcome was “inactive”. With `Cc1ccc([N+](=O)[O-])cc1C` the outcome was “inactive”. For `Nc1cc2c3c(c1)C(c1ccccc1)=N[C@@H](NC(=O)c1cccnc1)C(=O)N3CC2`, the outcome was “inactive”. With `CC(C)(C)c1ccc(O)cc1` the outcome was “inactive”. For `CCCCCCCc1ccc(O)cc1`, the outcome was “inactive”. With `CCCCN(CCCC)SN(C)C(=O)Oc1cccc2c1OC(C)(C)C2` the outcome was “inactive”. With `CCCCN(CCCC)N=O` the outcome was “inactive”. In the case of `CCCN(CCC)c1c([N+](=O)[O-])cc(C(C)C)cc1[N+](=O)[O-]`, the outcome was “inactive”.

From PubChem BioAssay (EPA / NIEHS)
